Here are results for nine sequences from publication PMC5700166.

Positions count from the first letter of the chain named.

Experiment in all cases: protein-binding microarray (PBM); PBM: ~300 nM protein, 6 mM HEPES pH 7.8, 80 mM KCl, 0.5 mM EDTA, 0.5 mM EGTA, 6% glycerol, 35 ng/ul poly-dIdC, 1% milk, 1 h, room temperature; Ap Aiptasia and Nv Nematostella (sea anemones) / Co Capsaspora / Aq Amphimedon (sponge) / Dm Drosophila / Hu human; RHD is the Rel homology domain; high values mean tight binding
Common to all, as to conditions: dsDNA, one strand shown

In one test the target is T1, GST-Ap-NF-kB RHD (Exaiptasia pallida (Aiptasia), UniProt A0A913YAJ5 2-422).
T1 sequence: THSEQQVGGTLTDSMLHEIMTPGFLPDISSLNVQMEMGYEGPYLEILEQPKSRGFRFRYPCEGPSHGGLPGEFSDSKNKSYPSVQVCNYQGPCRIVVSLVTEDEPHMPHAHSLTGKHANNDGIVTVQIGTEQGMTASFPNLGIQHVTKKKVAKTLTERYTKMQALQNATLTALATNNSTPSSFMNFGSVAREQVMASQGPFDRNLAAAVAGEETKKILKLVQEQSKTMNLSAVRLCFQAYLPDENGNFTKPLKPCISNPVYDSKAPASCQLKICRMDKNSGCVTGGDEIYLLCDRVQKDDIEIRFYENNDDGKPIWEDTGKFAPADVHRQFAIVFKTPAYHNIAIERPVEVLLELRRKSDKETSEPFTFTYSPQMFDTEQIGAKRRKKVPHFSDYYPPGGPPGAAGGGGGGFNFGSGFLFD

Test [1] deals with T2, GST-Nv-NF-kB (Cys allele) (Nematostella vectensis, UniProt E5G601 2-411).
T2 sequence: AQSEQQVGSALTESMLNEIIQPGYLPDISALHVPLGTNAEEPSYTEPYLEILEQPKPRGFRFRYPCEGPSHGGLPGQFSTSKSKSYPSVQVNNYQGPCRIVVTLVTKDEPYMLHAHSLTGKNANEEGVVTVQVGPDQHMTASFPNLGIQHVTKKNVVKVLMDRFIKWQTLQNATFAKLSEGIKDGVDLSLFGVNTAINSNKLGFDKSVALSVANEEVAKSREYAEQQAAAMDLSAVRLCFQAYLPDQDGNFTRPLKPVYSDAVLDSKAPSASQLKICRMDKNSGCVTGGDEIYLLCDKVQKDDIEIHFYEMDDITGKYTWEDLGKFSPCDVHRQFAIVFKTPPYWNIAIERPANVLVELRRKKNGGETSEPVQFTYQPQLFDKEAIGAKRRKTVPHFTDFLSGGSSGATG

Test [2] addresses T3, GST-Nv-NF-kB (Ser allele) (Nematostella vectensis, UniProt A7UNT2 2-411).
T3 sequence: T2 sequence with Q21R, C66S, S207N, E215Q, V217A, E225K, A268E, D399E

For the next test, the target named is T4, GST-Co-NF-kB (Capsaspora owczarzaki, UniProt F1ARL5 200-546).
T4 sequence: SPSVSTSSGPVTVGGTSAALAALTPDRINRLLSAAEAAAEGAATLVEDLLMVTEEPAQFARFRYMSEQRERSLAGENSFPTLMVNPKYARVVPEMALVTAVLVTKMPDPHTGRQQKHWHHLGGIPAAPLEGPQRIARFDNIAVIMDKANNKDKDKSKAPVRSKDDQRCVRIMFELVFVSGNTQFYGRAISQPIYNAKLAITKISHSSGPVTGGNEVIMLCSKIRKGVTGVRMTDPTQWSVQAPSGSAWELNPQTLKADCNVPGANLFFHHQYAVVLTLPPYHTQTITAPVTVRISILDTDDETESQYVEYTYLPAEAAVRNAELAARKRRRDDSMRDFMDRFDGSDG

For the next test, the target named is T5, GST-Dm-Relish (Drosophila melanogaster, UniProt Q94527 99-473).
T5 sequence: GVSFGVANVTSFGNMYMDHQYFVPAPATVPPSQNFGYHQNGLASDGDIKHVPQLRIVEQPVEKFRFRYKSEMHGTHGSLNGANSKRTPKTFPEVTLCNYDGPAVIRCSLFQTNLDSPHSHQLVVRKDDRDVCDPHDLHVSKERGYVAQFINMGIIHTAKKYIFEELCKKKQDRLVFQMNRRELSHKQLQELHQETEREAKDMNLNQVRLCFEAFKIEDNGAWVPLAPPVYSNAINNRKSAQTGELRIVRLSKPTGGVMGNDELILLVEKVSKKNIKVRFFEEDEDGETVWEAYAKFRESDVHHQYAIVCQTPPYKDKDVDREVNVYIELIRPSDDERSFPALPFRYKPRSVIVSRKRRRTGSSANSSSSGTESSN

The target of a further test is T6, GST-Aq-NF-kB (Amphimedon queenslandica, UniProt A9Y5G7 2-389).
T6 sequence: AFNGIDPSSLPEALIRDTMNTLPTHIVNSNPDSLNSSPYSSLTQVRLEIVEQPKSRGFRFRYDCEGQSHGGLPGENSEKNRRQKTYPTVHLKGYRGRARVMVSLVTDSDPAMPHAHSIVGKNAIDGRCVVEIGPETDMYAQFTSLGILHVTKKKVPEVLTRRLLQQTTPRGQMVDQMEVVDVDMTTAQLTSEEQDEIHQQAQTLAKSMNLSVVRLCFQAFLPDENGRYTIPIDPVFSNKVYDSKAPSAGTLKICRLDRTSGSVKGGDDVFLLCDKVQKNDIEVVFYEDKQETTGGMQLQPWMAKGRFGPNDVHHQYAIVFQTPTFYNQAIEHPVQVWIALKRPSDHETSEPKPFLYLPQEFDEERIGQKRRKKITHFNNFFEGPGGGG

A further test has as its target GST-Hu-p50 (Homo sapiens, UniProt P19838 7-356).

Sequence of GST-Hu-p50 (P19838 7-356): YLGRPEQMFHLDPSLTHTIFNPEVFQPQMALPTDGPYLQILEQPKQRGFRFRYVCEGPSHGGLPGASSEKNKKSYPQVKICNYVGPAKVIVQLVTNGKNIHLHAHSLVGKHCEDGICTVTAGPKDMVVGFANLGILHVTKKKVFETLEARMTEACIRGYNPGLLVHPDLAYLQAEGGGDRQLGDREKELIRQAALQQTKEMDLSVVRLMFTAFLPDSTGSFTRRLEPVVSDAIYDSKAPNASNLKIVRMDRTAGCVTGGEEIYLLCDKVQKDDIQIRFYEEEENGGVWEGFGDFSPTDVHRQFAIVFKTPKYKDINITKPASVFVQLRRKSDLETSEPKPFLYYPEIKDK

As for “CCGATTAACATCAAATTACCCCCTGATGTTAATCGGGTCTTGATTCGCTTGACGCTGCTG”, the binding signal was 6.8 z-score with GST-Ap-NF-kB RHD; 5.57 z-score in test [1]; 6.77 z-score in test [2]; 8.18 z-score with GST-Co-NF-kB; 4.33 z-score with GST-Dm-Relish; 5.57 z-score with GST-Aq-NF-kB. This sequence returned a binding signal in the test with GST-Hu-p50 of 5.08 z-score.
On to “CCGATTAACATCAGGATGCCCCCTGATGTTAATCGGGTCTTGATTCGCTTGACGCTGCTG”, for which the binding signal was determined as 4.93 z-score in the test with GST-Ap-NF-kB RHD; 4.06 z-score in test [1]; 2.93 z-score in test [2]; 1.55 z-score with GST-Co-NF-kB; 4.63 z-score with GST-Dm-Relish; 5.09 z-score in the test with GST-Aq-NF-kB. The sequence further returned a binding signal in the test with GST-Hu-p50 of 4.35 z-score.
On to “CCGATTAACATCACGGATTCCCCTGATGTTAATCGGGTCTTGATTCGCTTGACGCTGCTG”, for which the binding signal with GST-Ap-NF-kB RHD came to 8.74 z-score; in test [1], 9.07 z-score; in test [2] it was 9.24 z-score; with GST-Co-NF-kB it was 6.61 z-score; with GST-Dm-Relish, 8.89 z-score; with GST-Aq-NF-kB, 6.68 z-score. The sequence also registered a binding signal with GST-Hu-p50 of 6.26 z-score.
On to “CCGATTAACATCAAATTCCCCCCTGATGTTAATCGGGTCTTGATTCGCTTGACGCTGCTG”, for which the binding signal in the test with GST-Ap-NF-kB RHD amounted to 8.5 z-score; in test [1] it was 8.77 z-score; in test [2], 8.88 z-score; with GST-Co-NF-kB, 10.1 z-score; with GST-Dm-Relish, 8.4 z-score; in the test with GST-Aq-NF-kB, 7.65 z-score. For the same sequence, the binding signal with GST-Hu-p50 worked out at 6.85 z-score.
For the sequence “CCGATTAACATCAATTCTCCCCCTGATGTTAATCGGGTCTTGATTCGCTTGACGCTGCTG”, the binding signal came out at 6.48 z-score with GST-Ap-NF-kB RHD; 6.19 z-score in test [1]; 8.64 z-score in test [2]; 10.7 z-score with GST-Co-NF-kB; 3.06 z-score with GST-Dm-Relish; 5.16 z-score in the test with GST-Aq-NF-kB. In the test with GST-Hu-p50, this sequence came in with a binding signal of 6.9 z-score.
With “CCGATTAACATCAGGGGATGAATTGATGTTAATCGGGTCTTGATTCGCTTGACGCTGCTG”, the binding signal is 3.07 z-score with GST-Ap-NF-kB RHD; 4.37 z-score in test [1]; 5.12 z-score in test [2]; 4.99 z-score with GST-Co-NF-kB; 2.75 z-score with GST-Dm-Relish; 3.44 z-score with GST-Aq-NF-kB. This sequence also came in with a binding signal with GST-Hu-p50 of 3.88 z-score.
Consider “CCGATTAACATCAAAAGTTCCCCTGATGTTAATCGGGTCTTGATTCGCTTGACGCTGCTG”, for which the binding signal in the test with GST-Ap-NF-kB RHD stood at 8.35 z-score; in test [1] it was 9.74 z-score; in test [2], 10.9 z-score; with GST-Co-NF-kB, 9.64 z-score; in the test with GST-Dm-Relish, 9.48 z-score; in the test with GST-Aq-NF-kB, 7.95 z-score. In addition, the binding signal in the test with GST-Hu-p50 was found to be 6.5 z-score.
Consider “CCGATTAACATCAAAAAAGTCCCTGATGTTAATCGGGTCTTGATTCGCTTGACGCTGCTG”, for which the binding signal in the test with GST-Ap-NF-kB RHD worked out at 8.8 z-score; in test [1], 11.6 z-score; in test [2], 11.5 z-score; with GST-Co-NF-kB, 2.41 z-score; in the test with GST-Dm-Relish, 9.77 z-score; with GST-Aq-NF-kB, 8.92 z-score. Also, the binding signal with GST-Hu-p50 was 7.77 z-score.
Take “CCGATTAACATCAAAACATTCCCTGATGTTAATCGGGTCTTGATTCGCTTGACGCTGCTG”: the binding signal came out at 3.1 z-score with GST-Ap-NF-kB RHD; 5.46 z-score in test [1]; 4.94 z-score in test [2]; 4.18 z-score with GST-Co-NF-kB; 3.87 z-score with GST-Dm-Relish; 6.04 z-score in the test with GST-Aq-NF-kB. Moreover, the binding signal with GST-Hu-p50 stood at 3.88 z-score.
